# Out of some 53,000 sequences screened, about 3,700 (7%) were called active.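 How the source made its calls: active means gene knockdowns whose robust z-score for IL-1 alpha signal is at least 2 or at most -2, so actives lie on both sides; inactive means the rest.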 This excerpt belongs to a sample that is enriched for actives.
# Assay: Components of the Cytosolic LPS Sensing Pathway: Gene Identification via Genome-wide siRNA Screen
# Settings: RAW264.7 macrophages, IL-1a HTRF, actives lie on both sides, screened at 100 nM (by protocol), cells primed 5 h with Pam3CSK4 first
# Text: Non-canonical inflammasome activation by cytosolic LPS is a critical component of the host response to Gram-negative bacterial infection, however we lack a comprehensive understanding of the cellular processes that control this pathway. Here we describe a genome-wide siRNA screen to identify genes regulating the mouse macrophage IL-1 alpha response to cytosolic LPS.
# RAW264.7 cells were maintained in complete DMEM media, comprising DMEM with 4.5 g/L glucose, 10% FBS (Gemini Bio-Products, West Sacramento, CA), 2 mM Glutamine (Lonza) and 20 mM HEPES (Lonza), hereafter complete DMEM.
# The RNAi screen was conducted in 384-well format using the Ambion Silencer Mouse Genome siRNA Library (#4391425), which consists of three unique, nonoverlapping, nonpooled siRNAs for each of 17,000 gene targets. siRNA reagents ([…]) were stamped into 384-well white flat-bottom microplates (Corning, 3570) using a Velocity11 VPrep liquid handling system (Agilent) integrated into a BioCel robotic platform (Agilent) in columns 1-22, leaving columns 23-24 empty for negative (Ambion, Negative control #1) and positive (mouse Casp4) controls, respectively. The median value of each plate's negative control column was used to normalize sample wells, and the positive control was used to assess transfection efficiency and assay performance.
# Lipofectamine RNAiMAX Transfection Reagent ([…]; Invitrogen) was added in […] serum-free, antibiotic-free media to plate wells using a Thermo Scientific Matrix WellMate and Microplate Stacker. Plates were incubated for 45 min at room temperature to allow for the sufficient formation of siRNA-lipid complexes. Cells were seeded at a density of 1x10^4 cells per well in 20 microL media containing 20% (vol/vol) FBS without antibiotics. The final concentration of siRNA in each well was 100 nM. Cells were cultured for 48h at 37 degrees C in 5% CO2 before addition of […] of TLR ligand Pam3CSK4 for 5 hours. The medium was then removed, replaced with […] growth media and cell were transfected with […] of LipidA and TransIT-TKO (Mirus) for 24 hour. At the end of the LipidA treatment, […] of supernatant was transferred to a 384 Greiner Bio-one non-binding low volume plate and […] of IL-1a HTRF reagent (Cisbio, 62MIL1APEH) was added and incubated at room temperature overnight. The plates were read on an EnVision plate reader (PerkinElmer). Cell viability was measured by adding 20ul Cell Titer Glo to the original plate and running a luminescence read on the EnVision. The quantified IL-1a signal for each siRNA gene-targeted well was divided by the median of the negative control wells and multiplied by 100 to achieve a negative control normalized value for each well/siRNA. This normalized value was then used to generate a robust z-score by first taking the log of each value and then by subtracting the median and dividing by the […].
row,Sequence,z-score
1,GGGUCCUCUGAAAGUUACCTT against Fndc5,0.497 (inactive)
2,GGGAUAGCUGUCUUUCAUUTT against Extl3,-1.02 (inactive)
3,GGAGAAUGCCCUGAUAUAGTT against Hyal5,1.56 (inactive)
4,GCCCAUGACCAGUUCAAGUTT against Actn4,0.63 (inactive)
5,CCCAUGCUUGGAAUAAUUATT against Man1a,0.00246 (inactive)
6,CGAACUUGUACAGAAGAAUTT against Slfn3,-0.311 (inactive)
7,GAAGCCUAAUCCCUUAAUCTT against Oas1g,1.07 (inactive)
8,GGACAAUGUGGUGCUGUCCTT against Slc34a3,0.492 (inactive)
9,GGAAAUAGUUGGUUUUGAATT against Slfn1,-1.95 (inactive)
10,GCCAAGAGCACAUCUGCUATT against Suco,-1.65 (inactive)
11,GGUACUGUCGGUAUCCCACTT against Gcc1,-1.62 (inactive)
12,GCCCUCACAGCCAGAAUUGTT against Pram1,-2.15 (active)
13,GGGUUGGUAUAGCUUUCAGTT against Zfp619,-0.948 (inactive)
14,GGCAAGUUUGCUAUAACCUTT against Jmy,-2.57 (active)
15,GGAAUAGGACCUAUGUCUGTT against Nr2e1,-0.455 (inactive)
16,GGGAGAUGUCUUACACAUGTT against Fkbp2,1.12 (inactive)
17,GCUGAACGUGAGAUUGUGCTT against Acta1,1.33 (inactive)
18,GGCAUAUUCCGUUUUUAAATT against Pafah1b1,-1.09 (inactive)
19,CCUACCACAUGGAUGAGUATT against Accs,0.525 (inactive)
20,GGAUCCUGUCCACAAGCACTT against Astn1,0.519 (inactive)
21,GGGACUGGACCCAUACAAUTT against Cox5b,4.27 (active)
22,GGCUGGAUGUAGAAAAUAUTT against Aspm,-2.1 (active)
23,GGAGACGAAUCCUUUCAGUTT against Mis12,0.476 (inactive)
24,GACAUUUGUAUGCAGUCAUTT against Vmn1r193,-2.65 (active)
25,CCAAUUUUCAAGAUCGGUCTT against Pakap,0.347 (inactive)
26,GUAUGCUAGCAUGAUCAACTT against Ndufa3,1.05 (inactive)
27,GGGAUUCAGUAUAAAACACTT against Nup37,-1.25 (inactive)
28,GGUCAAUUCCAUGAUUACGTT against Pgm3,0.538 (inactive)
29,GGAAGGGUCAGAAAAAUGUTT against Slc1a2,0.202 (inactive)
30,GGAUCAUGAGAAUAUCAUCTT against P4hb,0.816 (inactive)

# From PubChem BioAssay AID1508600 (Functional Genomics Laboratory (NCATS/FGL), 2020)
